# Gal4-VP16 FLuc: counter-screen for ROR gamma inhibitors: Gal4-VP16 reporter; Drosophila S2 Gal4-VP16 UAS-luciferase, luminescence, 20 h; Potency, µM (titrated, usually from 53.6 µM), for inactives: top-dose activity, negative = inhibition, hits mostly inhibitors; AID 2546; 3.5% of 310,000 active;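 also: Gal4-VP16 expression switched on by copper sulfate through the metallothionein promoter; potency is read from the fitted curve at half-maximal effect; nearly all actives have a fitted effect of over 50% in size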
# RORg inh: blocks mouse ROR gamma transcriptional activity; P51450; Potency, µM (highest dose often 53.6 µM), inactives show at the top dose activity change, negative = inhibition, most hits filed as inhibitors; Drosophila S2 Gal4-RORgamma UAS-luciferase reporter, 20 h; 5.4% of 310,000 active; also: potency is read from the fitted curve at half-maximal effect; nearly all actives have a fitted effect of over 60% in size
# Target sequence (P51450 whole entry, looked up, the tested form may be a part): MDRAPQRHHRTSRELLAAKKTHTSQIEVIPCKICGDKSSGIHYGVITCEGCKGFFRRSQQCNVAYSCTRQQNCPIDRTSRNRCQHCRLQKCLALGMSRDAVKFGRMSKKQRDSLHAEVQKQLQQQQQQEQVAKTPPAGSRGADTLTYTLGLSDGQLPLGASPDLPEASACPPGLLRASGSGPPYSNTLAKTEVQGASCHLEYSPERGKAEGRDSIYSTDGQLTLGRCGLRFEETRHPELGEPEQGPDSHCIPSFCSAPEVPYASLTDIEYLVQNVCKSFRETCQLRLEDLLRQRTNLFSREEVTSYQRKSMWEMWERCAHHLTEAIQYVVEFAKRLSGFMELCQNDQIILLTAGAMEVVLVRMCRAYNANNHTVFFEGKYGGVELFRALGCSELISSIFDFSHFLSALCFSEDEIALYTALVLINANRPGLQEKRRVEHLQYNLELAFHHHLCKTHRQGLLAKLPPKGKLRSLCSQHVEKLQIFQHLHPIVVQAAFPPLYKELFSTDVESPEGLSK
#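 Read-out: Photinus luciferase luminescence; inhibitors lower reporter signal. Insect Schneider cells with Gal4-ROR gamma fusion under metallothionein promoter, UAS reporter; 700 uM final copper sulfate induction, 20 hr, ambient temperature.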
# DT40 TDP1 no CPT: qHTS for Inhibitors of human tyrosyl-DNA phosphodiesterase 1 (TDP1): qHTS in cells in absence of CPT | DT40 Tdp1-/- hTDP1 cells, no CPT, ATP luminescence, 48 h | Potency, µM (top dose mostly 46.2 µM), for the others: at the top dose activity change, negative = growth inhibition, actives largely listed as inhibitors | 15% of 420,000 active | AID 686978, 2013; also: potency is read from the fitted curve at half-maximal effect; nearly all actives have a fitted effect of over 55% in size
#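 Growth of hTDP1-complemented DT40 Tdp1-knockout cells is measured by ATP luminescence after at least 48 hr compound exposure at 37 °C, with DMSO substituting for the 20 nM CPT used in the parallel screen.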
# LDHA inh: blocks human lactate dehydrogenase A; P00338; 0.15% of 480,000 active; activity change, % (values are at about 110 or 230 µM); purified LDHA, NADH/diaphorase-resazurin fluorescence; stronger effect = lower value; in the data active = activity change below about -30%; inconclusive = mostly about -25% to -30%;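 also: plate controls were DMSO wells for no effect and wells without enzyme for full effect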
#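 LDH5 2 nM; NADH 0.06 mM, pyruvate 0.2 mM; 200 mM Tris pH 7.4, EDTA, Tween-20; 5 min RT. Detection: diaphorase 0.133 mg/mL + resazurin 37 µM, fluorescence ex540/em590 at 0 and 20 min; normalized to enzyme-free and DMSO wells.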
# IL1B secr inh: inflammasome signaling inhibition, IL-1 beta readout. THP-1 LPS/ATP IL-1B secretion, AlphaLISA, 16 h; stronger effect = lower value. activity change, % at 57.5 µM. 4.7% of 360,000 active. AID 743279; in the data active = activity change below about -50%; inconclusive = mostly about -30% to -49%
#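 Secreted IL-1B measured by AlphaLISA bead assay after 16 h compound exposure of THP-1 cells; compounds (final up to 57.5 uM) added 1 h before LPS (250 ng/mL) and ATP (1.25 mM) stimulation; lower signal means less secretion.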
# TDP1 cell CPT: DT40-hTDP1 cell growth loss with CPT; chicken DT40 Tdp1-/-;hTDP1 cells + 20 nM CPT, ATP luminescence, 48 h; Potency, µM (series often up to 46.2 µM), for the others: at the highest dose activity change, negative = growth inhibition, most hits filed as inhibitors; 12% of 420,000 active; AID 686979; also: potency is read from the fitted curve at half-maximal effect; nearly all actives have a fitted effect of over 55% in size
#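 Chicken DT40 Tdp1-/- cells stably complemented with human TDP1 were seeded at 400 cells/well in medium containing 20 nM camptothecin, exposed to pin-transferred compounds, and grown at 37 °C for at least 48 hr. Viability was read as ATP luminescence.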
# Starred values were filed as active, the others as inactive; ? = inconclusive; . = no result shown; [ ] = another dose, or the depositor's remark. A selection: hits, their analogues and other compounds. The true share with any hit is near 18%. Unless noted, calls follow the shape of the dose curve; as a rule, active = well fitted curve in the direction sought with a large enough effect; inconclusive = small, poorly fitted or top-dose-only effect, or another doubt; inactive = no such curve, though single readings can be large; an effect the other way counts as inactive or inconclusive. Unless noted, % is scaled to controls: 0 for no effect and ±100 for the full control effect.
SMILES,Gal4-VP16 FLuc,RORg inh,DT40 TDP1 no CPT,LDHA inh,IL1B secr inh,TDP1 cell CPT
COc1ccc(-c2cc(C(=O)O)c3ccccc3n2)c(OC)c1,-3%,-12%,-12%,-2,20,-10%
COc1ccc(CNCC(O)(c2ccccc2)c2ccc(F)cc2)cc1 (stereo not drawn),?,16%,15µM*,-5,-89*,21µM*
COc1cc(/C=C/C(=O)Nc2cccc(S(=O)(=O)NC3=NCCCCC3)c2)ccc1OCC#N,.,.,26µM*,7,-56*,?
O=C(NC1CCCC(C(F)(F)F)C1)c1ccc([N+](=O)[O-])o1 (stereo not drawn),.,.,18µM*,4,-98*,?
CCNCc1ccc(OCCO)c(OC)c1,.,.,.,-7,.,.
CCOc1ccc(CCNC(=O)c2cc3sccc3n2C)cc1OCC,1%,0%,10µM*,2,-6,16µM*
Cc1ccc(C2(c3noc(CN(C)Cc4cnn(C)c4)n3)CCCC2)cc1,-6%,-5%,?,2,-22,21µM*
N#Cc1ccc(C(=O)OCC(=O)c2ccc3c(c2)OCCO3)cc1,.,.,.,7,.,.
COc1cccc(CNC(=O)CCc2c(C)nc3c(c(C)nn3-c3ccc(C)c(C)c3)c2C)c1,.,.,21µM*,1,.,21µM*
CCCN(CCC)CCNC(=O)Cn1c(C)c(C(=O)OCC)c(C)c1-c1ccccc1,.,.,.,10,.,.
Cc1ccc2c(CC(=O)Nc3cccc(C(F)(F)F)c3)coc2c1,.,.,?,8,.,16µM*
COC1=CC(=O)c2ccccc2C1=O,.,.,4.1µM*,7,9,3.7µM*
O=C(Nc1ccncc1)c1cc(C2CCCCN2C(=O)CCCc2ccccc2)on1 (stereo not drawn),.,.,15µM*,-1,2,16µM*
O=C(NC1CCN(C(=O)c2cc(-c3ccccc3)nc3ccccc23)CC1)c1ccccc1,.,.,.,-16,.,.
O=C(O)Cn1nc(-c2ccc(F)cc2)oc1=O,1%,16%,?,-5,4,16µM*
CC(C)c1cc(C(C)C)c(S(=O)(=O)NC(c2ccccn2)C23CC2C3)c(C(C)C)c1 (stereo not drawn),.,.,16µM*,7,22,?
CCCCOc1ccc(C(N)=O)cc1,.,.,-9%,2,.,6%
Cc1cc(O)c(C)c(O)c1/C=N/NC(=O)c1cccnc1,7.9µM*,7.9µM*,?,0,151,?
CCOC(=O)CNS(=O)(=O)c1cc(-c2nnc(Nc3cccc(O)c3)c3ccccc23)ccc1C,.,.,?,-4,.,?
Cc1onc(-c2ccccc2)c1C(=O)N/N=C/c1cccs1,?,?,?,-3,-2,-4%
COc1ccc(CNC(=O)Cn2c(=O)ccc3cc(S(=O)(=O)N4CCCC4)ccc32)cc1,.,.,-24%,-1,.,-11%
CCOC(=O)C1(CCOc2ccccc2)CCN(Cc2cccn2-c2ncccn2)CC1,-18%,12%,?,3,-27,?
Cc1cccc(CS(=O)CCC(=O)Nc2ccccc2)c1 (stereo not drawn),.,.,.,-10,.,.
CCOCCn1c(SCc2ccccc2Cl)nc2c1c(=O)[nH]c(=O)n2C,.,.,.,2,.,.
NCCCCCc1nnc(SCc2ccccc2Cl)o1,0.45µM*,1µM*,-22%,-11,16,-19%
SMILES,Gal4-VP16 FLuc,RORg inh,DT40 TDP1 no CPT,LDHA inh,IL1B secr inh,TDP1 cell CPT
S=c1[nH]nc(COc2ccccc2)n1/N=C/c1ccc(Cl)cc1Cl,-21%,7.1µM*,-15%,-5,5,-7%
Cc1ccn2c(NC(=O)c3cccs3)c(-c3ccccc3)nc2c1,3%,11%,?,3,-2,-25%
C=CCOC(=O)COc1cc(C)cc2oc(=O)cc(-c3ccccc3)c12,.,.,.,-10,.,.
CCN(Cc1ccco1)C(=O)c1cc2cc(F)ccc2[nH]1,.,.,.,13,.,.
Nc1c(C(=O)Nc2cccc(C(=O)O)c2)sc2nc3c(cc12)CCCC3,3.2µM*,2.8µM*,2%,1,5,1%
Oc1ccc(/C=N/NC(=S)Nc2cccnc2)c(O)c1O,-11%,-35%,15µM*,51,-10,9.2µM*
CC(=O)N1CCN(C(=S)c2ccc(Cl)cc2)CC1,-14%,-13%,-3%,-9,9,5%
Cc1ccc(C(C[N+](=O)[O-])c2c(N)n(C)c(=O)n(C)c2=O)cc1 (stereo not drawn),?,13µM*,5.2µM*,-1,?,3.7µM*
N=c1c(C(=O)NCc2ccccc2)cc2c(=O)n3ccccc3nc2n1Cc1ccco1,?,?,?,-1,?,?
Cc1cccc(N=c2c([N+](=O)[O-])nn(-c3ccc(Cl)cc3)n2O)c1,?,6%,1%,-5,22,4%
CN(C)S(=O)(=O)c1ccc(-c2nc(C#N)c(N3CCCC3)o2)cc1,.,.,.,10,.,.
Cc1nc2c(cnn2C(C)C)cc1C(=O)N(C)Cc1cccc(Cl)c1,.,.,.,2,.,.
CC(=O)NCc1ccc(-c2csc(-c3ccccc3C)n2)o1,.,.,.,13,.,.
COc1cc(NC(=O)N2CCc3c(sc4c3CCCC4)C2c2ccccc2)cc(OC)c1OC (stereo not drawn),.,.,21µM*,-6,.,10µM*
CSc1ncc(Cl)c(C(=O)Nc2ccc(C)c(C)c2)n1,-10%,1%,-7%,2,18,-7%
Cc1ccc(OCCOc2ccc(Br)cc2)c([N+](=O)[O-])n1,-13%,10%,-14%,-3,-58*,-15%
O=C(Nc1ccc(Cl)cc1)Nc1nnc(CSc2ccc(Cl)cc2)s1,8%,2%,2.6µM*,-5,-58*,4.6µM*
CCN(CC)CCn1c(NC(=O)c2ccc(Cl)cc2)nc2ccccc21,2.5µM*,2µM*,?,-7,24,?
Cn1c(=O)c2c(nc(NCc3ccco3)n2Cc2ccc(Br)cc2)n(C)c1=O,.,.,.,8,.,.
Cc1cc(N2CCN(C(C(=O)NC3CCCC3)c3ccc(-c4ccccc4)cc3)CC2)c2ccccc2n1 (stereo not drawn),.,.,8.2µM*,0,4,7.3µM*
CCn1c2ccccc2nc2cc3c(cc21)c(Cl)c(=O)c1ccccc13,.,.,5.8µM*,17,26,8.2µM*
CCc1noc(C)c1C(=O)Nc1sc(Cc2ccccc2)cc1C(=O)OC,.,.,.,19,.,.
CC(CC(=O)C1C(C)C=CCC1(C)C)NCc1ccccc1 (stereo not drawn),.,.,.,-10,.,.
